Each structure is given as a SMILES string. Compounds without any hit were thinned out: in the full panel of roughly 83,000, 20% have a hit.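 Assay: single dose, 48 h. Readout: percent growth (0 = no net growth; negative = cell death). Active: <10.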 Unmarked numbers belong to inactive results. The source made the active and inactive calls.

The subject of the assay is SNB-19 CNS. As to the kind of experiment: NCI-60 one-dose screen, 48 h (100 = growth as untreated, 0 = no growth, -100 = all killed). The following applies: 10 µM unless noted. As to the method: Growth inhibition of the SNB-19 human tumor cell line is measured as a screen for anti-cancer activity. Cells are grown in 96 well plates and exposed to the test compound for 48 hours. Compounds are tested at a single concentration, which is 10^-5 M for most compounds. The reported endpoint is percent growth (GI% or GIPRCNT), where numbers from 0 - 100% represent growth inhibition, and numbers from -100% - 0 represent cell death. For example, a value of 40 represents 60% growth inhibition. A value of 0 means no net growth occurred over the course of the experiment. A value of -40 indicates 40% of cells at the beginning of the experiment died by the end of the experiment. A value of -100 means all cells are dead at the end of the experiment.
NCI-60 Human Tumor Cell Lines Screen was performed using the standard one-dose NCI protocol, which is described in more detail at https://dtp.cancer.gov/discovery_development/nci-60/default.htm.
Compounds with GIPRCNT values below 10 were considered active. Activity score was based on GIPRCNT using the following formula: […]
Score is 0 for GIPRCNT values of 100 or above, 50 for GIPRCNT values of 0, and 100 for GIPRCNT values of -100.
With `O=C(Nc1ncccc1OCc1ccccc1)NC1CCCCCC1`, the growth is 97.9%.
For `Cc1ccc2nc(NC(=O)CSc3nc(-c4ccccc4)c(C#N)c4nnnn34)sc2c1`, the growth was 102%.
As for `CC1(C)C(N)=Nc2cc(OCCCN3Cc4ccccc4C3)c(OCC3CC3)cc21`, the figure is 85.2%; as for `CC(C)(C)c1cc(Cl)c(O)c(CNCCO)c1`, 113%; as for `CCN(CC)CCN1C(=O)c2c(c(C)c3c(oc4ccc(OC)cc43)c2C)C1=O`, 88%.
The value for `CCNC(=O)Oc1ccc(/C(=C(/CC)Cc2ccccc2)c2ccc(OCCN3CCCC3)cc2)cc1` was 93.4%.
For `C=CCC(CCCC)(C(=O)OCC)C(=O)OCC`, the growth was 99%.
On to `CC[N+]1(CC)CC[N+]2(CCCC(C)CC2)CC1` (stereo not given), for which the growth is 102%.
As for `Fc1cccc(-c2ccc3c(c2)C2(CCNCC2)CN3)c1`, the figure is 112%; as for `C/C=C(\C)C(=O)N[C@H]1C(O)C[C@]2(C)C3CC[C@@]4(C)C(CC[C@@H]4C(C)N(C)C)C3CCC2C1O` (stereo not given in full), 104%; as for `CCC1S/C(=N\N=C(\C)c2cc3cc(Cl)ccc3o2)N(c2ccccc2)C1=O` (stereo not given), 101%.
Regarding `Cc1ccc2c(=O)cc(C(=O)Nc3sc4c(c3C(=O)NCc3cccnc3)CCCC4)oc2c1C`, the growth is 96.1%.
The value for `COc1ccc2c(c1)/C(=N/c1n[nH]c(=S)s1)C(=O)N2` was 99.1%; that for `CC(=O)/C(=C/c1ccc([N+](=O)[O-])cc1)C(=O)c1ccccc1` was 92.5%.
With `Nc1nc(NC(=O)Nc2ccc(C(=O)O)cc2)nn1-c1ccc(S(N)(=O)=O)cc1`, the growth is 90.6%.
Take `O=C1NC(=O)/C(=C/c2c(-c3ccccc3)nc3sc(COc4ccccc4)nn23)S1`: the growth is 95.6%.
Take `O=C(/C=C/c1ccccc1)c1ccc(Nc2nc(Nc3ccc(F)cc3)nc(Nc3ccc(Cl)cc3)n2)cc1`: the growth was 101%.
As for `O=C(CSc1nnc(-c2cc(-c3ccccc3)nc3ccccc23)n1-c1ccccc1)Nc1ccc(C(=O)/C=C/c2ccc(Cl)cc2)cc1`, the figure is 101%; as for `C=C1C(=O)O[C@H]2[C@H]1CC/C(COC(=O)CSCSCC(=O)OC/C1=C/CC[C@@]3(C)O[C@H]3[C@H]3OC(=O)C(=C)[C@@H]3CC1)=C\CC[C@@]1(C)O[C@@H]21`, 54%.
As to `O=C1C(Nc2ccccn2)=C(I)C(=O)c2ncccc21`, the growth is 0% (active).
For `COc1cccc(C(=O)NNc2nc(Cl)nc(Cl)n2)c1`, the growth was 93%.
The value for `O=C(Nc1ccc(Br)cc1)C1=NCCCCN1` was 97.3%; that for `Cc1ccc(S(=O)(=O)OCCCOS(=O)(=O)c2ccc(C)cc2)cc1` was 97.9%.
Consider `CCCCCN(CCCCC)CC(O)c1cc(C)c2ccc3cc(C(C)C)ccc3c2c1` (stereo not given), for which the growth is 7.47% (active).
In the case of `O=S(=O)(NCCNc1nccc(-c2c(-c3ccc(F)c(O)c3)nc3sccn23)n1)c1ccc(F)cc1`, the growth was 59.1%.
Consider `C=C1C(=O)O[C@H]2[C@H]1CC/C(COC(=O)/C=C/C(=O)OC/C1=C/CC[C@@]3(C)O[C@H]3[C@H]3OC(=O)C(=C)[C@@H]3CC1)=C\CC[C@@]1(C)O[C@@H]21`, for which the growth is 90.5%.
Regarding `CC(C)(C)n1cc(-c2ccnc(NCCCNS(=O)(=O)c3ccc(C(F)(F)F)cc3)c2)c(-c2cccc(F)c2)n1`, the growth was 86.5%.
As for `COc1ccc(/C=C2\CN(C(=O)C(Cl)Cl)C/C(=C\c3ccc(OC)cc3)C2=O)cc1`, the figure is -10.9% (active).
As for `CCOc1c(OC)cc2c(c1O)C(=O)N[C@@H]1[C@@H](O)[C@@H](O)[C@H](O)C[C@@H]21`, the figure is 99%.
The value for `O=c1cc(-c2ccccc2)[nH]c2ncc(-c3ccc(F)cc3)n12` was 68.3%; that for `O=C(Nc1ncc(Cc2ccccc2)s1)c1ccc2c(c1)OCCCO2` was 37.4%.
For the molecule `C=C1C(=O)O[C@H]2[C@H]1CC/C(COC(=O)/C=C\C(=O)NCc1ccc(Cn3c(=O)sn(CCCl)c3=O)cc1)=C\CC[C@@]1(C)O[C@@H]21`, the growth is 111%.
The value for `CCN1C(=O)N(CC)C2C1NN=c1s/c(=C\c3ccc(C(F)(F)F)cc3)c(=O)n12` (stereo not given) was 24%.
As for `N#Cc1cncc(-c2ccc3ncnc(Nc4cccc(Cl)c4)c3c2)c1`, the figure is 63.3%; as for `CN1CCN(Cc2ccc(NC(=O)c3cncc(C#Cc4cnc(N)c5ccc(F)cc45)c3)cc2C(F)(F)F)CC1`, 29.4%.
The value for `[2H]C([2H])([2H])Oc1ccc(F)cc1/C=C/C(=O)/C=C(/C=C/c1cc(F)ccc1OC([2H])([2H])[2H])OB(F)F` was 94.9%; that for `C/C(=N\O)[C@@H]1CC[C@]2(CO)CC[C@]3(C)[C@H](CC[C@@H]4[C@@]5(C)CCCNC(C)(C)[C@@H]5CC[C@]43C)[C@@H]12` was 89.4%.
With `CC(C)N1C(=O)/C(=c2\sc3n(c2=O)C2C(NN=3)N(C)C(=O)N2C)c2ccccc21` (stereo not given), the growth is 61.9%.
`COc1cccc(/C=C/C(=O)c2cc3c(N)c(C(=O)Nc4cccc5ccccc45)sc3nc2C)c1`: the growth was -18.8% (active).
Take `CC[C@]12C=CCN3CC[C@@]4(c5ccc(OC)cc5N(C)[C@H]4[C@@](O)(C(=O)OC)[C@@H]1OC(=O)CCC[P+](c1ccccc1)(c1ccccc1)c1ccccc1)[C@@H]32`: the growth is 11%.

The values are drawn from PubChem BioAssay (NCI).
